Here are results for 40 molecules from PubChem BioAssay (NCI).

The panel holds about 83,000 compounds, 20% with a hit somewhere; the sample as a whole holds those more often.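 Assay: single dose, 48 h. Readout: percent growth (0 = no net growth; negative = cell death). Active: <10.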 Active and inactive are the calls of the source.

The test system of the assay is NCI-H23 lung. In words: NCI-60 one-dose screen, 48 h (100 = growth as untreated, 0 = no growth, -100 = all killed). As to conditions: 10 µM. As for the experimental part: Growth inhibition of the NCI-H23 human Non-Small Cell Lung tumor cell line is measured as a screen for anti-cancer activity. Cells are grown in 96 well plates and exposed to the test compound for 48 hours. Compounds are tested at a single concentration, which is 10^-5 M for most compounds. The reported endpoint is percent growth (GI% or GIPRCNT), where numbers from 0 - 100% represent growth inhibition, and numbers from -100% - 0 represent cell death. For example, a value of 40 represents 60% growth inhibition. A value of 0 means no net growth occurred over the course of the experiment. A value of -40 indicates 40% of cells at the beginning of the experiment died by the end of the experiment. A value of -100 means all cells are dead at the end of the experiment.
NCI-60 Human Tumor Cell Lines Screen was performed using the standard one-dose NCI protocol, which is described in more detail at https://dtp.cancer.gov/discovery_development/nci-60/default.htm.
Compounds with GIPRCNT values below 10 were considered active. Activity score was based on GIPRCNT using the following formula: […]
Score is 0 for GIPRCNT values of 100 or above, 50 for GIPRCNT values of 0, and 100 for GIPRCNT values of -100.
In the case of `Nc1ccc(NC(=O)c2cccc(N)c2)cc1`, the growth was 96.7% (inactive). For `Cc1c(O)cccc1O` the value was 106% (inactive). With `CCOC(=O)c1ccc(NC(=S)P(=O)(c2ccccc2)c2ccccc2)cc1`, the growth is 102% (inactive). For `O=[N+]([O-])c1ccccc1S(=O)c1ccccc1[N+](=O)[O-]` the value was 95.9% (inactive); for `C/C=C/CC(C)C(O)C1C(=O)NC(CC)C(=O)N(C)CC(=O)N(C)C(CC(C)C)C(=O)NC(C(C)C)C(=O)N(C)C(CC(C)C)C(=O)NC(C)C(=O)NC(C)C(=O)N(C)C(CC(C)C)C(=O)N(C)C(CC(C)C)C(=O)N(C)C(C(C)C)C(=O)N1C` (stereo not given), 20.1% (inactive). For the molecule `Brc1cnc2ccccc2c1`, the growth was 103% (inactive). Take `CCN(CC)CCCC(C)Nc1ccnc(/C=C/c2ccc(Cl)cc2)c1` (stereo not given): the growth is 67.4% (inactive). Regarding `COc1cc(C(N)=O)cc(OC)c1OC`, the growth was 101% (inactive). Turning to `CC1Cc2ccccc2O1` (stereo not given), the growth is 98.6% (inactive). The figure for `O=[N+]([O-])c1ccc(-c2ncc(-c3ccc(Br)cc3)o2)cc1` is 93.7% (inactive); for `CC(C)=CC(=O)OC(=O)C=C(C)C` it is 117% (inactive); for `S=C1CCCCCN1` it is 105% (inactive). For `Cc1cccc([N+](=O)[O-])c1Cl`, the growth is 96.4% (inactive). Regarding `COC(=O)c1ccc(NC(=O)CCl)cc1`, the growth was 85.3% (inactive). For `CC(=O)c1cc2c(cc1F)C(C)(C)CCC2(C)C` the value was 90.6% (inactive); for `CC(CC(=O)c1ccccc1)c1ccccc1` (stereo not given), 106% (inactive). Regarding `O=C(Nc1ccccc1)OCCc1ccccc1`, the growth was 108% (inactive).

Turning to `O=C(NN=C1CCCCC1)C(=O)NN=C1CCCCC1`, the growth was 105% (inactive).

Consider `Nc1ncnc2[nH]ncc12`, for which the growth is 17.7% (inactive). For `O=c1[nH]n(-c2ccccc2)c(=O)cc1Cl` the value was 106% (inactive); for `CN(C)c1nc2c([nH]1)c(=O)n(C)c(=O)n2C`, 99.8% (inactive); for `O=C(O)[C@@H]1[C@H]2C[C@H]3c4[nH]c5ccccc5c4CCN3C[C@@H]2CC[C@@H]1O`, 102% (inactive). Regarding `COc1cc2c3c(n(C)c(=O)c2cc1OC)-c1cc2c(cc1C3=O)OCO2`, the growth was 71.9% (inactive). With `O=C(Cc1ccccc1)Cc1ccccc1`, the growth is 103% (inactive). `CC[N+](C)(CC)CCO`: the growth is 107% (inactive). Consider `COc1ccc(/C=C/c2cccc[n+]2C)cc1`, for which the growth was 100% (inactive). The figure for `O=C(O)/C=C/c1ccc2c(c1)CCC2` is 113% (inactive); for `C=CC(O)CCC` (stereo not given) it is 106% (inactive); for `CC(=O)c1ccc(N=C(C#N)C2=C(O)c3ccccc3C2=O)cc1` it is 104% (inactive).

For `COC(=O)Nc1nc2ccc(C(=O)c3cccs3)cc2[nH]1`, the growth is 14.2% (inactive). For `Cc1cc(C(O)(c2ccc(Nc3ccccc3)cc2)c2ccc(Nc3ccc(S(=O)(=O)O)cc3)cc2)ccc1N` (stereo not given), the growth is 8.07% (active). Consider `O=[N+]([O-])c1ccc(S(=O)(=O)NN=C2CCCCC2)cc1`, for which the growth is 104% (inactive). In the case of `O=C1c2ccccc2C(=O)c2c1ccc(C(=O)O)c2[N+](=O)[O-]`, the growth was 101% (inactive). Consider `O=[N+]([O-])c1ccc(Sc2ccncn2)c([N+](=O)[O-])c1`, for which the growth was 60% (inactive). For `O=C1c2ccccc2C(=O)N1OCc1ccccc1` the value was 111% (inactive); for `CCOc1ccccc1/C=N/Nc1nc2ccccc2o1`, 91.8% (inactive); for `COc1cc(CCN=Cc2ccccc2O)c([N+](=O)[O-])cc1OC`, 100% (inactive).

Take `CCCCC(=O)c1ccc(OC)cc1`: the growth is 99.7% (inactive).

For the molecule `CC1(O)CCCCC1O` (stereo not given), the growth is 103% (inactive). For `S=c1nn[nH]c2ccccc12` the value was 99.6% (inactive).
